Screening results from PubChem.
PriA SSB inh = inhibitors of Klebsiella pneumoniae PriA binding to SSB C-terminal tail, primary screen, biochemical, AlphaScreen; PriA–SSB C-terminal tail interaction (Klebsiella pneumoniae); AlphaScreen SSBct-PriA binding, biotinylated peptide; inhibition, % at 33 µM; actives 0.6% (n = 430,000); AID 1272365, 2023; in the data active = inhibition mostly above about 37%, no sharp cut-off; inactive = mostly below about 20%;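 note: plate controls were negative control peptide for no effect and reference peptide for full effect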
MazEF act = activators of E. coli MazEF toxin-antitoxin RNase, primary screen, biochemical, fluorescence, uHTS | AID 504720, 2011 | Endoribonuclease toxin MazF (Escherichia coli (strain K12)), P0AE70 | actives 0.32% (n = 350,000) | FAM/BHQ RNA-DNA oligo cleavage fluorescence, 5 h | activation, % at 20 µM; in the data active = activation above about 50%
Autofluor counter = compound fluorescence in toxin protease inhibitor counterscreen; compound autofluorescence counterscreen, microsphere flow cytometry; active compounds read high; fluorescence intensity (no concentration beside the values); actives 3.1% (n = 360,000); AID 624483; in the data active = fluorescence intensity above about 16000; inconclusive = no clear call, values can overlap the other calls
BoNT F protease = BoNT/F light chain protease inhibitors, primary screen, biochemical, flow cytometry, MLPCN library; Botulinum neurotoxin type F light chain protease (Clostridium botulinum); Multiplex microsphere protease cleavage assay; inhibition, % at 10 µM; actives 0.22% (n = 360,000); AID 588497, 2011; in the data active = inhibition above about 35%, passing the limit was not always enough; inconclusive = no clear call, values can overlap the other calls; note: plate controls were buffer without enzyme for full effect and enzyme alone for no effect
Anthrax LF prot = Bacillus anthracis LF protease inhibitors, primary screen, biochemical, multiplex microsphere, MLPCN library | Lethal factor (Bacillus anthracis), P15917 | multiplex microsphere protease cleavage assay | inhibition, % at 10 µM | actives 0.12% (n = 360,000) | AID 588501, 2011; note: plate controls were buffer without enzyme for full effect and enzyme alone for no effect
Target sequence (P15917 whole entry, looked up): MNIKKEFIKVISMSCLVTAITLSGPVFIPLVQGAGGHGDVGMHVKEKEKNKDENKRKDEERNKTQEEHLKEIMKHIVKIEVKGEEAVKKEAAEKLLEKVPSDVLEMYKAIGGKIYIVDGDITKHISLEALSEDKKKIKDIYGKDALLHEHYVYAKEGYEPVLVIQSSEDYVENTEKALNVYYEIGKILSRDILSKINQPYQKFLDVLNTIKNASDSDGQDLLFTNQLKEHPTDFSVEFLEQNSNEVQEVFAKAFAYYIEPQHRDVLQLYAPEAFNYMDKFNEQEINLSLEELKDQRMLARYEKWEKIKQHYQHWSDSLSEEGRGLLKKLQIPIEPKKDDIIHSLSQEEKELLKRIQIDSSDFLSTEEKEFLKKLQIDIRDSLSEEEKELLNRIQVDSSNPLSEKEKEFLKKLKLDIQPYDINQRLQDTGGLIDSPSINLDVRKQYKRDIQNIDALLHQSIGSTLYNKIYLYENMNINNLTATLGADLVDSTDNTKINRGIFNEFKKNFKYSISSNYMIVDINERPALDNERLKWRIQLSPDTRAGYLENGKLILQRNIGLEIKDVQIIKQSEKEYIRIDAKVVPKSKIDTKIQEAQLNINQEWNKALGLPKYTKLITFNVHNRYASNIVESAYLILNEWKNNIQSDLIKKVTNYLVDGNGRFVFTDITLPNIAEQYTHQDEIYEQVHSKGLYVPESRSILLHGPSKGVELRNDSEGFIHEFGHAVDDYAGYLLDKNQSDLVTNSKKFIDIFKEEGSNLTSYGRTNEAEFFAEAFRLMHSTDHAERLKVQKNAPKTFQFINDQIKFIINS
BoNT A protease = BoNT/A light chain protease inhibitors, primary screen, biochemical, flow cytometry, MLPCN library. multiplex microsphere protease substrate cleavage. inhibition, % at 10 µM. actives 0.17% (n = 360,000); note: plate controls were buffer without enzyme for full effect and enzyme alone for no effect
The depositor's hits bear a star; ? = inconclusive; · = no result shown. The list is not random: actives were taken first. Their share in the collection is about 3.3%. Cut-off read from the data, not from the text of the source, unless noted: active = inhibition above about 30%; inconclusive = no clear call, values can overlap the other calls; inactive = below that.

SMILES | PriA SSB inh | MazEF act | Autofluor counter | BoNT F protease | Anthrax LF prot | BoNT A protease
CN(C)c1ccc(N=Cc2nc(-c3ccccc3)oc2O)cc1 | -2 | 246* | 3171 | 8 | -2 | 0
Fc1ccccc1OCCCN1CCOCC1 | -4 | -3 | 17023* | 12 | -16 | 9
Cc1ccc(CC(=O)NCC(C)C)cc1 | -16 | -1 | 22914* | 3 | 1 | 1
CCOC(=O)CNC(=O)C1(c2ccccc2)CCCC1 | -4 | 8 | 16511* | -4 | 1 | -1
COC(=O)c1ccsc1NC(=O)CN1CCN(Cc2ccc3c(c2)OCO3)CC1 | -16 | -7 | 21667* | 1 | -1 | 2
CCCC(C)C(=O)NC1CCSC1=O (configuration not stated) | -4 | -1 | 16556* | -5 | 1 | 0
CN(C)c1ccc(/C=N\Nc2nc(-c3ccccc3)cs2)cc1 | 40 | · | · | · | · | ·
COc1ccc(NC(=O)c2ccccc2NS(=O)(=O)c2ccc(C)cc2)c([N+](=O)[O-])c1 | 53* | -2 | 2466 | -15 | -2 | -1
Cc1ccc2nc(NC(=O)CNS(=O)(=O)c3ccc(Br)s3)sc2c1 | -12 | -1 | 21835* | 5 | 0 | 6
CCCC(=O)c1cc(F)c(N2CCN(C(=O)OCC)CC2)cc1C | -31 | 3 | 8786 | -10 | 0 | 0
CCOC(=O)CSc1ncc(OC)c(Sc2ccc(Cl)cc2)n1 | -4 | -10 | 21505* | 0 | -16 | ?
CC(C)CC(=O)N(Cc1ccc(F)cc1)C1CCS(=O)(=O)C1 (configuration not stated) | -9 | -4 | 2313 | -5 | 0 | -1
COc1ccc(-c2ccc(/C=C3/C(=N)N4C(C)=CSC4=NC3=O)o2)c([N+](=O)[O-])c1 | 9 | 68* | 2731 | -4 | -1 | 2
COc1cccc2sc(N(Cc3ccco3)C(=O)c3nc4ccccc4s3)nc12 | -4 | · | · | · | · | ·
CC1=Nc2ccccc2/C1=C\c1nc(-c2ccccc2)oc1O | 7 | -4 | 2897 | -120 | -26 | 21
COc1ccc(-c2csc(NC(=O)/C=C/c3ccc([N+](=O)[O-])cc3)n2)cc1OC | 69* | · | · | · | · | ·
O=C(CC12CC3CC(CC(C3)C1)C2)NCc1ccncc1 | 1 | 2 | 16408* | -3 | -4 | -1
Cc1nc(SC(C(=O)c2ccccc2)c2ccccc2)n[nH]1 (configuration not stated) | -10 | -7 | 20864* | 5 | 0 | 4
CCN1C(C)=C(C)S/C1=C1\SC(=S)N(NC(C)=O)C1=O | 10 | -10 | 3312 | -2 | -3 | -1
O=C(Nc1cccc(Br)c1)c1ccc2nc(N3C(=O)CCC3=O)sc2c1 | 1 | -1 | 5778 | -8 | -6 | 0
CCOc1ccc(N(Cc2cc3ccc(C)cc3[nH]c2=O)S(=O)(=O)c2ccccc2)cc1 | -2 | -9 | 4345 | -2 | -2 | 2
NCc1cccc(Oc2ccccn2)c1 | 8 | · | · | · | · | ·
CS(=O)(=O)N(CC(=O)N1CCN(c2ccc(F)cc2)CC1)c1ccc(F)c(Cl)c1 | -7 | -19 | 24225* | -4 | -4 | ?
CCn1nnc(NC(=O)CSc2ccc(Cl)cc2)n1 | -18 | -6 | 24449* | -4 | -1 | -3
CCOc1cc(NC(=O)Nc2cccc(C)c2)ncn1 | -8 | · | · | · | · | ·
SMILES | PriA SSB inh | MazEF act | Autofluor counter | BoNT F protease | Anthrax LF prot | BoNT A protease
CCCCS(=O)CC(O)COCC (configuration not stated) | -9 | 11 | 9733 | -6 | 1 | 0
COCCCNC(=S)NN=Cc1ccc(O)cc1O | 46* | · | · | · | · | ·
COC(=O)C1CC(Oc2ccccc2F)CN1S(=O)(=O)N(C)C (configuration not stated) | 4 | · | · | · | · | ·
COc1ccc(C2/C(=C(\O)c3cccc(OC)c3)C(=O)C(=O)N2c2ccccn2)cc1 (configuration not stated) | · | -3 | 23419* | -6 | -2 | ?
COc1ccc(-c2csc(N(C)C(=O)c3cccs3)n2)cc1 | -4 | -6 | 3970 | 2 | -2 | 0
COc1ccc(NC(=O)COc2ccc(C)c(C)c2)c(OC)c1 | -17 | · | · | · | · | ·
CC(=O)c1sc(NC(=O)c2cc(Cl)ccc2[N+](=O)[O-])nc1-c1ccccc1 | -4 | · | · | · | · | ·
CC(=O)c1cccc(NC(=O)c2cc(-c3ccc(F)cc3)on2)c1 | -10 | -14 | 19126* | 6 | -1 | 6
CCC(=NNc1ccccc1)c1c(O)n(-c2ccccc2)c(=O)[nH]c1=O | 1 | · | · | · | · | ·
CC1=Nc2ccccc2/C1=C\c1nc(-c2ccc(C(F)(F)F)cc2)oc1O | 9 | 57* | 17953* | -47 | 6 | 10
Cc1onc(-c2ccccc2Cl)c1C(=O)Nc1ccc(-n2nncc2C23CC4CC(CC(C4)C2)C3)cc1 | 5 | · | · | · | · | ·
Cc1sc2nc(SCC(=O)NCCO)n(C)c(=O)c2c1C | 8 | -3 | 21991* | 0 | -10 | ?
COc1cc(CO)ccc1Oc1nnnn1-c1ccc(C(N)=O)cc1 | -12 | 11 | 16480* | 15 | -8 | 10
Cc1cccc(C)c1N1CCN(CC(O)COc2ccc3c(C)cc(=O)oc3c2)CC1 (configuration not stated) | 14 | · | · | · | · | ·
CCn1cnc2c1c(=O)n(CC(=O)O)c(=O)n2Cc1ccccc1 | -7 | 14 | 3920 | -7 | 15 | 2
COc1ccc(CCNC(=O)c2cc(-c3cc(C)c(C)cc3O)n[nH]2)cc1OC | -20 | 0 | 22479* | 0 | -2 | 0
CCn1c(SCC(N)=O)nnc1-c1cc2c(C)nn(-c3ccccc3)c2s1 | -16 | 12 | 23213* | 2 | -1 | 2
COc1ccccc1CNC(=O)c1sc(=S)n(-c2cc(Cl)ccc2OC)c1N | 24 | · | · | · | · | ·
Cc1ccc2nc(Cl)c(C=O)cc2c1 | 7 | · | · | · | · | ·
O=C(Nc1cccc(-c2nc3ccccc3o2)c1)[C@@H]1CCCN1S(=O)(=O)c1ccc(Cl)s1 | -5 | · | · | · | · | ·
Cc1nnc(SCCC(=O)Nc2nc(-c3ccccc3)ns2)s1 | -4 | -3 | 16875* | -6 | -4 | -2
O=C(Nc1ccc(OC(F)(F)F)cc1)C1CNC1 | -13 | · | · | · | · | ·
CC1=C(C(=O)Nc2ccccc2)C(c2coc3ccccc3c2=O)C2=C(CCCC2=O)N1 (configuration not stated) | 0 | 4 | 2070 | 22 | 1 | 3
O=C(Nc1ccc2c(c1)CN(C(=O)C1CC1)CC2)c1ccc(Cl)cc1 | -5 | · | · | · | · | ·
CCn1cc(C(=O)O)c(=O)c2cc(OC)ccc21 | -12 | 14 | 19754* | -51 | -13 | -14
CS(=O)(=O)C1CCN(C(=O)c2ccc(S(=O)(=O)N3CCOCC3)cc2)CC1 | -11 | · | · | · | · | ·
COc1cccc(C(=O)CN(C(=O)c2ccc(Cl)cc2Cl)N2C(=O)c3ccccc3C2=O)c1 | -7 | 12 | 11206 | -1 | 0 | 0
CCS(=O)(=O)Nc1cc(N2CCCS2(=O)=O)ccc1C | -18 | · | · | · | · | ·
C=CCn1c(CSc2nc3ccccc3s2)nnc1SCC(=O)NCc1ccccc1 | -2 | -8 | 4935 | -14 | 2 | 0
